Bioassay records as filed in PubChem.
Hits are enriched below; roughly 4.7% of the tested compounds scored in any of these assays.
TRHR PAM – allosteric enhancers of human TRH receptor | P34981 | TRHR cells, fluo-8 calcium fluorescence, EC20 TRH enhancement | enhancement, % at 2 µM | actives 0.66% (n = 360,000); in the data active = enhancement above about 30%; note: 0% is about no effect
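TRHR-expressing cells loaded with fluo-8 calcium dye were read kinetically (ex 480/em 530) during compound addition, then stimulated with an EC20 of TRH (10 nM final). Enhancement of the Gq-mediated intracellular calcium response was scored.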
D1 agonist – human D1 receptor agonism; activation, % at 2 µM; P21728; actives 1% (n = 360,000); HEK293 T-REx D1 cells, calcium flux, agonist mode; note: 0% is about no effect
Target sequence (P21728 whole entry, looked up): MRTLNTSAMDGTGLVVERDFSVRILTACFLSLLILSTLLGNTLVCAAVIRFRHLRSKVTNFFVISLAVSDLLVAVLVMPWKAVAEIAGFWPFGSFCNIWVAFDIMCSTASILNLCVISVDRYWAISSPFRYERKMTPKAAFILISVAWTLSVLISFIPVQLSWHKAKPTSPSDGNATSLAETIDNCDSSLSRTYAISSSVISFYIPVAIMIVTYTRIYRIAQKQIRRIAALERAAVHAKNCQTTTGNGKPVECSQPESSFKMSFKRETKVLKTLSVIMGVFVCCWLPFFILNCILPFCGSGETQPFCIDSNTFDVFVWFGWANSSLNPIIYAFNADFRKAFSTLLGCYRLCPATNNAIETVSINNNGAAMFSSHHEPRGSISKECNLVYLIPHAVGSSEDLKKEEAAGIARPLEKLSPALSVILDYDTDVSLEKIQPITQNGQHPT
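Agonism was scored from calcium flux recorded over 180 s (1 read/s) after pintool compound addition, following a 10-cycle baseline. Cells were inducible force-coupled HEK293 TREx D1, plated overnight at 30 C and loaded with no-wash calcium dye.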
TRHR agonist – activates the human TRH receptor | P34981 | AID 493084 | TRHR cells, calcium flux fluo-8, FDSS agonist mode | actives 0.18% (n = 360,000) | activation, % at 2 µM; note: 0% is about no effect
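In this calcium-flux screen, cells bearing human TRHR are dye-loaded with fluo-8, baselined for 10 cycles, then exposed to library compounds; positive kinetic calcium responses during the agonist phase mark hits, with TRH as control.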
D1 antagonist – blocks dopamine activation of the human D1 receptor. P21728. HEK293 TREx D1 cells, calcium flux, dopamine EC80; stronger effect = lower value. activity change, negative = inhibition, % at 10 µM. actives 3.2% (n = 360,000). AID 504652; in the data active = activity change below about -30%; note: % is set by controls: 0 for no effect and ±100 for the full control effect
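Calcium flux readout: force-coupled, inducible Hek293 Trex D1 line, cells induced overnight at 30 C with tetracycline, dye-loaded 30–90 min at RT. Antagonism scored against EC80 dopamine challenge given 180 s after compound.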
D1 PAM – human D1 dopamine receptor positive modulation. P21728. HEK293 TREx D1 cells, calcium flux, dopamine EC20 potentiation. potentiation, % at 10 µM. actives 0.036% (n = 360,000). AID 504651; in the data active = potentiation above about 30%; note: 0% is about no effect
Starred values were filed as active, the others as inactive; nt = no result given. Cut-off read from the data, not from the text of the source, unless noted: active = activation above about 30%; inactive = the rest.

SMILES | TRHR PAM | D1 agonist | TRHR agonist | D1 antagonist | D1 PAM
O=C(CCSc1ccc(Cl)c(Cl)c1)NC12CC3CC(CC(C3)C1)C2 | 12 | 41* | -3 | -4 | -5
COc1ccc(N2CCN(C(c3ccccc3)c3sc4nc(-c5ccco5)nn4c3O)CC2)cc1 (stereo unspecified) | 3 | -3 | -1 | nt | -1
O=C(CC(=O)N/N=C/c1c(F)cccc1Cl)NCc1ccccc1 | -3 | 0 | 1 | -81* | -4
COc1ccc(/C=N/NC(=O)CNC(=O)/C=C/c2ccco2)cc1OC | 7 | 1 | -1 | 15 | -3
CCOC(=O)N1CCN(Cc2nc(-c3ccccc3)no2)CC1 | -4 | 10 | 0 | 17 | -2
CCOc1ccc(S(=O)(=O)N2CCN(Cc3ccccc3)CC2)cc1 | 7 | 5 | -1 | -39* | 1
CCN(CC)S(=O)(=O)c1cc(C)c(C)cc1OCC(=O)NC1CCCC1 | 2 | 0 | -1 | -34* | -16
CN(Cc1ccc(F)cc1)S(=O)(=O)c1nnc(NC(=O)c2ccc(F)cc2)s1 | -5 | 21 | 1 | -19 | -1
CCOC(=O)c1ccc(NC(=O)CC2S/C(=N/N=C/c3c[nH]c4ccccc34)NC2=O)cc1 (stereo unspecified) | 5 | 1 | 0 | -36* | 2
Cc1sc(NC(=O)c2sc3nc4c(C)cccc4cc3c2N)c(C#N)c1C | 2 | 55* | 0 | 23 | 0
COc1ccc(NC(=O)C(OC(=O)CNC(=O)c2ccccc2)c2ccccc2)c(C)c1 (stereo unspecified) | 0 | 2 | 0 | -48* | 4
O=C(Cn1cncn1)N/N=C/c1ccccc1Cl | 32* | 0 | 1 | -11 | -8
COc1ccccc1Oc1cn[nH]c1-c1ccc(O)cc1O | 28 | 2 | 0 | -32* | -6
CCOc1ccccc1/C=C/C(=O)c1ccc(Cl)cc1 | 0 | 8 | 0 | -32* | -6
CC(C)Cc1nc(SCC(=O)NCC2CCCO2)c2c(=O)n(C)c(=O)n(C)c2n1 (stereo unspecified) | -15 | 3 | 0 | -92* | -14
Cc1ccc(CCNC(=O)c2c[nH]c3ccc(S(=O)(=O)Nc4ccc(C)cc4C)cc3c2=O)cc1 | 5 | 14 | 2 | -11 | -5
COc1ccc(CNC(=O)Cn2ncc3c(=O)oc4ccc(C)cc4c32)c(OC)c1 | 1 | 2 | -2 | 7 | 0
CCc1nc2ccccc2n2c(-c3ccccc3)c3c(=O)n(C)c(=O)n(C)c3c12 | 6 | 1 | -2 | -6 | 0
O=C1CCCN1c1ncc(S(=O)(=O)c2ccc([N+](=O)[O-])cc2)s1 | -5 | 13 | -1 | -47* | -4
CCOC(=O)c1cccc(NC(=O)Nc2ccc3c(c2)N(C)C(=O)c2ccccc2S3)c1 | 1 | 0 | 0 | 2 | -1
COc1ccc(N2CCN(C(=O)CCn3c(=O)c4cccn4c4cccnc43)CC2)cc1 | 5 | 1 | 0 | 1 | -5
CSCCC(NS(=O)(=O)c1ccc2c(c1)oc(=O)n2C)C(=O)N1CCN(c2cc(Cl)ccc2C)CC1 (stereo unspecified) | -3 | 2 | 0 | -9 | 0
C[C@H](NC(=O)C1CCN(C(=O)[C@H](Cc2ccccc2)NC(=O)OC(C)(C)C)CC1)C(=O)O | -3 | 2 | 1 | -7 | 8
COC(=O)c1scc(C)c1NC(=O)/C=C/C(=O)O | -2 | 2 | 0 | -47* | -4
Cc1ccc(NC(=O)N2C3CCCC2CC(NC(=O)C2CC2)C3)cc1 (stereo unspecified) | 30* | 1 | 0 | -5 | -4
SMILES | TRHR PAM | D1 agonist | TRHR agonist | D1 antagonist | D1 PAM
CSc1nnc(-c2ccccc2N=Cc2c(C)[nH]n(-c3ccccc3)c2=O)c(=O)[nH]1 | -10 | -1 | 0 | -33* | 1
COc1cccc(CNCCSc2nnnn2C)c1 | -3 | 4 | 0 | 4 | -2
O=C(Nc1cccc(F)c1)/C(=C/c1ccco1)NC(=O)c1ccco1 | -3 | 2 | -1 | -5 | -11
O=C(Nc1ccccc1C(F)(F)F)C1CCN(c2nnc(-n3cccc3)s2)CC1 | 7 | 7 | -2 | -12 | -5
COc1ccc(NC(=O)C2CCCN(S(=O)(=O)c3ccccc3)C2)c(OC)c1 (stereo unspecified) | 33* | 2 | -1 | 9 | -8
O=C(OCC(=O)c1cccc2ccccc12)c1ccc(CO)cc1 | -7 | 7 | 0 | -18 | -4
COc1ccc(OC)c(/C=C/C(=O)OCC(=O)Nc2ccc(Cl)c(S(=O)(=O)N(C)C)c2)c1 | 0 | 7 | 0 | -35* | 3
COc1ccc(N2CCN(c3ccc(N4C(=O)COCC4=O)cc3[N+](=O)[O-])CC2)cc1 | -2 | 9 | 0 | -31* | -10
COc1cccc(C(=O)Nc2nc3c(s2)CN(C)CC3)c1 | 24 | 99* | 0 | 9 | -3
CC(=O)Nc1ccc(NC(=O)CC(C)n2ccc(C)n2)cc1 (stereo unspecified) | 7 | 4 | 1 | -7 | -3
COc1cc(C2C3CN(C)CC=C3C(C#N)=C(N)C2(C#N)C#N)ccc1OC(C)C (stereo unspecified) | 2 | 4 | 2 | -50* | -16
Cc1cccc2sc(N3CCN(C(=O)c4cccs4)CC3)nc12 | -6 | 4 | 0 | -9 | -8
COc1cc2c(cc1O)C(Cc1ccc(O)cc1)NCC2 (stereo unspecified) | 1 | -1 | 0 | -76* | -12
O=C(NC(=O)N1CCN(c2cccc(Cl)c2)CC1)c1ccccc1 | -5 | 4 | 0 | -29 | -11
CC(C)CC(=O)Nc1ccc(F)c(Cl)c1 | -2 | 1 | 0 | 4 | -7
COc1ccccc1NC(=O)N1CCN(c2cc(-c3ccccc3)nc3ncnn23)CC1 | -1 | 0 | -1 | -54* | 2
Cc1cc(NC(=O)Nc2ccc(C)c(C)c2)no1 | 2 | 4 | 0 | -5 | -6
CC(C)CC(=O)Nc1ccc2c(c1)nc(CCN1CCCCC1)n2C | 0 | 0 | 1 | 1 | -9
COc1cc(/C=C/C(=O)c2ccc3c(c2)OCO3)cc(Cl)c1O | 22 | 246* | 197* | -22 | nt
COc1ccc(Nc2cc(C)c3c(O)cccc3n2)cc1 | -8 | 8 | 1 | -33* | -16
Cc1[nH]c2ccccc2c1C(=O)C(=O)N1CC=C(c2ccccc2)CC1 | -7 | 24 | 0 | -37* | -2
CCc1nn(CC(=O)NCc2cccc(OC)c2OC)c(=O)c2cc3occc3n12 | -7 | 0 | 0 | 10 | 6
